Laboratory results from PubChem BioAssay AID1159580 (chemical genetic matrix, 2015).
Hit rate of the full screen: of about 5,500 compounds, about 2,000 (36%) were called active. Not shown: some 18% with an inconclusive outcome. Cut-off read from the data, not from the text of the source: active = normalized growth mostly below about 0.91 (no sharp cut-off); inconclusive = no clear call, values can overlap the other calls; inactive = mostly above about 0.92. Some of the results follow.

Test: chemical genetic growth profiling, strain panel (AID 1159580);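 note: tested at 20 µM; growth read once vehicle control cultures reached saturation at 30 °C; 1 = growth at the plate median or of vehicle wells; lower values mean less growth of the strain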
Conditions: S. cerevisiae deletion strains, growth OD

Measured: normalized growth

NC(N)=NCCSSCCN=C(N)N
inactive: locus YAL013W, strain DEP1, stronger effect = lower value 0.949 | locus YAL040C, strain CLN3, stronger effect = lower value 0.948 | locus YCL061C, strain MRC1 (second series), stronger effect = lower value 0.979 | locus YDR150W, strain NUM1, stronger effect = lower value 0.988 | locus YDR363W, strain ESC2, stronger effect = lower value 0.941 | locus YER002W, strain NOP16, stronger effect = lower value 0.992 | locus YGR078C, strain PAC10, stronger effect = lower value 0.973 | locus YJR075W, strain HOC1, stronger effect = lower value 0.967 | locus YMR263W, strain SAP30, stronger effect = lower value 0.981 | locus YMR307W, strain GAS1, stronger effect = lower value 0.977 | locus YNL175C, strain NOP13, stronger effect = lower value 0.981 | locus YNL197C, strain WHI3, stronger effect = lower value 0.972 | locus YNL224C, strain SQS1, stronger effect = lower value 1.01 | locus YOR083W, strain WHI5 (second series), stronger effect = lower value 0.963 | locus YPL055C, strain LGE1, stronger effect = lower value 0.983
